Test systems include HCT-15 colon; HT29 colon; SNB-75 CNS; SNB-19 CNS; U251 CNS; PC-3 prostate; SK-MEL-5 melanoma; UACC-62 melanoma; SK-MEL-28 melanoma; SK-MEL-2 melanoma; EKVX NSCLC; SN12C renal; UO-31 renal; ACHN renal; CAKI-1 renal; A498 renal; CCRF-CEM leukemia; MOLT-4 leukemia; LOX IMVI melanoma; TK-10 renal.
Holding throughout (experiment): NCI-60 one-dose screen, 48 h (100 = growth as untreated, 0 = no growth, -100 = all killed)
Details in all cases: 10 µM unless noted

Our source for the growth values is PubChem BioAssay (NCI).

Several values for one entry are separate records, joined by “and”; a condition that tells them apart may be missing. Equal entries are not always repeated. Compounds without any hit were thinned out: in the full panel of roughly 83,000, 20% have a hit.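 How to read the values: 0–100, growth inhibition (40 = 60% inhibited); 0, no net growth; -100 to 0, cell death (-40 = 40% of starting cells died; -100 = all dead).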 Activity calls are given as the source filed them. How the source made its calls: active means growth percent below 10; inactive means the rest.

Consider `CCN(CC)CCCC(CNc1ccnc2cc(Cl)ccc12)c1ccc(Cl)cc1` (stereo not given), for which the growth with HCT-15 colon was -29.5% (active) and 5.81% (active); with HT29 colon, 3.38% (active) and -5.84% (active); with SNB-75 CNS, -76.2% (active) and -39.9% (active); in the experiment with SNB-19 CNS it was 2.34% (active) and 92.4% (inactive); in the experiment with U251 CNS, -71.9% (active) and -57.4% (active); in the experiment on PC-3 prostate, 34.2% (inactive) and 19.3% (inactive). The growth in the experiment with SK-MEL-5 melanoma was -92.8% (active) and -96.9% (active); in the experiment with UACC-62 melanoma, -77.6% (active) and 97.7% (inactive); in the experiment on SK-MEL-28 melanoma, -83.7% (active) and -85.7% (active); in the experiment with SK-MEL-2 melanoma, -56.2% (active) and -67.7% (active); in the experiment with EKVX NSCLC, -3.66% (active) and 12.1% (inactive); in the experiment with SN12C renal, -3.18% (active) and 84.7% (inactive). For the same compound, the growth in the experiment on UO-31 renal was -91.5% (active) and -65.7% (active); in the experiment with ACHN renal it was -80.7% (active) and 2.15% (active); in the experiment on CAKI-1 renal, -64.4% (active) and -63.6% (active); with A498 renal, 42.3% (inactive) and -81.8% (active); with CCRF-CEM leukemia it was -17.5% (active) and -46.6% (active); with MOLT-4 leukemia, -18% (active) and -51.4% (active).
With `CCC(C)C1(C2CCCC2)NC(=O)NC1=O` (stereo not given), the growth in the experiment on HCT-15 colon was 107% (inactive) and 102% (inactive); in the experiment on HT29 colon, 97.3% (inactive) and 108% (inactive); with SNB-75 CNS, 94.5% (inactive) and 103% (inactive); in the experiment with SNB-19 CNS it was 98.8% (inactive) and 99.7% (inactive); in the experiment on U251 CNS it was 105% (inactive) and 108% (inactive); with PC-3 prostate, 102% (inactive) and 95.2% (inactive). In addition, the growth in the experiment with UACC-62 melanoma was 95.5% (inactive) and 96.8% (inactive); in the experiment on LOX IMVI melanoma, 92.2% (inactive); in the experiment on SK-MEL-28 melanoma it was 109% (inactive) and 108% (inactive); in the experiment with SK-MEL-2 melanoma, 94.2% (inactive) and 129% (inactive); with EKVX NSCLC, 108% (inactive) and 100% (inactive); in the experiment on SN12C renal, 100% (inactive) and 96% (inactive). For the same compound, the growth with UO-31 renal is 86.3% (inactive) and 96.6% (inactive); with TK-10 renal, 92.4% (inactive) and 118% (inactive); in the experiment on ACHN renal, 111% (inactive) and 108% (inactive); with CAKI-1 renal it was 112% (inactive) and 94% (inactive); in the experiment with A498 renal it was 108% (inactive) and 81.8% (inactive); in the experiment with CCRF-CEM leukemia it was 92.8% (inactive) and 107% (inactive). Further, the growth with MOLT-4 leukemia is 91.2% (inactive) and 106% (inactive).
As for `O=C(O)CSCc1nc2ccccc2[nH]1`, the growth was 112% (inactive) with HCT-15 colon; 103% (inactive) in the experiment on HT29 colon; 88.7% (inactive) in the experiment on SNB-75 CNS; 97.4% (inactive) in the experiment on SNB-19 CNS; 109% (inactive) with U251 CNS; 95.5% (inactive) in the experiment with PC-3 prostate. The growth with SK-MEL-5 melanoma is 108% (inactive); in the experiment with UACC-62 melanoma, 93.9% (inactive); in the experiment on SK-MEL-28 melanoma it was 105% (inactive); with SK-MEL-2 melanoma, 105% (inactive); in the experiment with EKVX NSCLC, 117% (inactive); with SN12C renal, 93.1% (inactive). For the same compound, the growth in the experiment on UO-31 renal was 93.3% (inactive); in the experiment with TK-10 renal, 121% (inactive); in the experiment on ACHN renal, 99.8% (inactive); in the experiment on CAKI-1 renal, 107% (inactive); in the experiment on A498 renal, 97% (inactive); with CCRF-CEM leukemia, 93.7% (inactive). In the experiment on MOLT-4 leukemia, the growth is 99.5% (inactive).
Take `N#CCCOc1ccccc1`: the growth with HCT-15 colon was 97.5% (inactive); in the experiment on HT29 colon, 100% (inactive); with SNB-75 CNS it was 101% (inactive); in the experiment on SNB-19 CNS, 108% (inactive); with PC-3 prostate it was 88.7% (inactive); with SK-MEL-5 melanoma, 105% (inactive). In addition, the growth in the experiment with UACC-62 melanoma was 127% (inactive); in the experiment with LOX IMVI melanoma, 102% (inactive); in the experiment with SK-MEL-28 melanoma it was 101% (inactive); in the experiment with SK-MEL-2 melanoma, 89.4% (inactive); in the experiment on SN12C renal, 99.8% (inactive); in the experiment on UO-31 renal, 92.8% (inactive). The growth with TK-10 renal is 97.2% (inactive); in the experiment on ACHN renal, 102% (inactive); with CAKI-1 renal it was 91.6% (inactive); in the experiment with A498 renal, 101% (inactive); in the experiment with CCRF-CEM leukemia it was 95.7% (inactive); in the experiment on MOLT-4 leukemia it was 90.4% (inactive).
`O=C1c2c(O)cc(O)cc2OC(c2ccc(O)c(O)c2)C1O` (stereo not given): the growth was 108% (inactive) in the experiment with HCT-15 colon; 110% (inactive) in the experiment with HT29 colon; 96.1% (inactive) in the experiment with SNB-75 CNS; 101% (inactive) in the experiment with SNB-19 CNS; 102% (inactive) in the experiment on U251 CNS; 96.4% (inactive) in the experiment on PC-3 prostate. For the same compound, the growth with SK-MEL-5 melanoma is 104% (inactive); in the experiment with UACC-62 melanoma it was 106% (inactive); with SK-MEL-28 melanoma it was 108% (inactive); in the experiment with SK-MEL-2 melanoma it was 105% (inactive); in the experiment with EKVX NSCLC, 119% (inactive); in the experiment with SN12C renal, 104% (inactive). The growth was 104% (inactive) with TK-10 renal; 105% (inactive) in the experiment on ACHN renal; 118% (inactive) in the experiment on CAKI-1 renal; 107% (inactive) in the experiment with A498 renal; 97.7% (inactive) with CCRF-CEM leukemia; 107% (inactive) in the experiment with MOLT-4 leukemia.
As to `Nc1ccc2ccc(N)cc2c1`, the growth with HCT-15 colon was 74.4% (inactive); in the experiment with HT29 colon it was 94.2% (inactive); in the experiment on SNB-75 CNS, 91.3% (inactive); in the experiment with SNB-19 CNS, 96.1% (inactive); with PC-3 prostate, 60.3% (inactive); in the experiment on SK-MEL-5 melanoma it was 83% (inactive). Further, the growth is 80.7% (inactive) in the experiment with UACC-62 melanoma; 65.1% (inactive) in the experiment with LOX IMVI melanoma; 92.1% (inactive) in the experiment with SK-MEL-28 melanoma; 68.4% (inactive) with SK-MEL-2 melanoma; 88.5% (inactive) in the experiment on SN12C renal; 59.4% (inactive) in the experiment on UO-31 renal. The growth in the experiment with TK-10 renal is 117% (inactive); in the experiment with ACHN renal, 84.8% (inactive); with CAKI-1 renal it was 75.7% (inactive); in the experiment on A498 renal, 100% (inactive); in the experiment with MOLT-4 leukemia, 76.8% (inactive).
As for `Cc1nn(-c2ccc(Cl)cc2)c2ncnc(N/N=C/c3ccccc3O)c12`, the growth is 31.9% (inactive) and 27.1% (inactive) in the experiment with HCT-15 colon; 20.1% (inactive) and 31.1% (inactive) with HT29 colon; 29.6% (inactive) and 23.7% (inactive) in the experiment on SNB-19 CNS; 13% (inactive) and 11.8% (inactive) in the experiment with U251 CNS; 41.6% (inactive) and 28.1% (inactive) in the experiment on PC-3 prostate; -62.4% (active) and -60.4% (active) in the experiment with SK-MEL-5 melanoma. Further, the growth in the experiment with UACC-62 melanoma is 13.5% (inactive) and -37.1% (active); in the experiment on LOX IMVI melanoma it was 35.1% (inactive) and 7.4% (active); in the experiment with SK-MEL-28 melanoma it was 25.2% (inactive) and 14.5% (inactive); in the experiment with SK-MEL-2 melanoma it was 12.3% (inactive) and 36% (inactive); in the experiment with EKVX NSCLC, 38.1% (inactive) and 5.43% (active); in the experiment on SN12C renal, 23.1% (inactive) and 4.76% (active). The growth in the experiment on UO-31 renal was 35.2% (inactive) and -11.4% (active); in the experiment with TK-10 renal it was 16.4% (inactive) and 36.7% (inactive); in the experiment with ACHN renal it was 16.5% (inactive) and 5.9% (active); in the experiment with CAKI-1 renal, 13.5% (inactive) and 5.47% (active); in the experiment on A498 renal, 78.5% (inactive) and 69.6% (inactive); in the experiment with CCRF-CEM leukemia, 6.41% (active) and -2.4% (active). Further, the growth in the experiment with MOLT-4 leukemia is 9.43% (active) and 6.36% (active).
As to `COc1ccc(S(=O)(=O)N2CCOCC2)cc1NC(=O)c1[nH]c(C)c2c1CCCCC2=O`, the growth with HCT-15 colon was 104% (inactive) and 26.9% (inactive); with HT29 colon, 112% (inactive) and 31.7% (inactive); in the experiment on SNB-75 CNS, 101% (inactive) and 7.61% (active); in the experiment on SNB-19 CNS, 98.7% (inactive) and 64.1% (inactive); in the experiment with U251 CNS it was 97.9% (inactive) and 63.2% (inactive); with PC-3 prostate, 46.4% (inactive). Moreover, the growth in the experiment with SK-MEL-5 melanoma was 97.8% (inactive) and 70.9% (inactive); with UACC-62 melanoma, 98.2% (inactive) and 33.3% (inactive); with SK-MEL-28 melanoma it was 101% (inactive) and 62.5% (inactive); with EKVX NSCLC, 103% (inactive) and 54% (inactive); in the experiment on SN12C renal it was 98.3% (inactive) and 64.4% (inactive); in the experiment on UO-31 renal it was 90.5% (inactive) and 32% (inactive). Also, the growth is 103% (inactive) and 28.5% (inactive) in the experiment on TK-10 renal; 107% (inactive) and 50.6% (inactive) in the experiment with ACHN renal; 96.6% (inactive) and 15.7% (inactive) in the experiment on CAKI-1 renal; 93.5% (inactive) and -15.8% (active) with A498 renal; 111% (inactive) and 58.9% (inactive) in the experiment on CCRF-CEM leukemia; 104% (inactive) and 65.9% (inactive) in the experiment with MOLT-4 leukemia.
For the compound `COc1ccc(-c2cn[nH]c2-c2cc(OC)c(OC)c(OC)c2)cc1N`, the growth with HCT-15 colon was 8.28% (active) and 13.1% (inactive); in the experiment with HT29 colon, 1.51% (active) and 10.1% (inactive); in the experiment with SNB-19 CNS it was 34.4% (inactive) and 34.1% (inactive); with U251 CNS it was 9.51% (active) and 19.3% (inactive); in the experiment with PC-3 prostate, 19.1% (inactive) and 27.2% (inactive); with SK-MEL-5 melanoma, -40.3% (active) and -49.2% (active). The growth with UACC-62 melanoma is 46.1% (inactive) and 32.6% (inactive); with LOX IMVI melanoma, 35.2% (inactive) and 28.5% (inactive); in the experiment on SK-MEL-28 melanoma, 49.7% (inactive) and 62.5% (inactive); in the experiment with SK-MEL-2 melanoma it was 47.8% (inactive) and 62.1% (inactive); in the experiment on EKVX NSCLC, 47.5% (inactive) and 44% (inactive); with SN12C renal, 36.3% (inactive) and 28.5% (inactive). In addition, the growth with UO-31 renal was 50.1% (inactive) and 34.7% (inactive); in the experiment on TK-10 renal it was 76.4% (inactive) and 91.4% (inactive); in the experiment on ACHN renal, 30.7% (inactive) and 29.4% (inactive); with CAKI-1 renal it was 25.1% (inactive) and 22.9% (inactive); with A498 renal, -1.49% (active); in the experiment on CCRF-CEM leukemia, 22.1% (inactive) and 21.2% (inactive). The growth in the experiment with MOLT-4 leukemia was 16.3% (inactive) and 23.4% (inactive).
